Among all 2,400 compounds or so, about 430 (18%) were called active. These entries were drawn from the full list. A number with no mark means an inactive call. Rule as the data show it: active = activation above about 12%; inactive = the rest.
Assay: nonspecific calcium signal increase, Ga16 cells – cell-based, fluorescence, counter-screen for TAAR1 antagonist project (AID 651953);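 also: 0% = vehicle wells and 100% = saturating stimulus response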
Conditions: Ga16-expressing cells, agonist counterscreen, at 3 µM, hits give high values

Compound | activation
Oc1ccc(/C=N/Nc2nc(-c3ccccc3F)nc3ccccc23)c(O)c1 | 11.9% (active)
COc1ccc(CC(=O)Nc2c(C(N)=O)oc3ccccc23)cc1 | 6.51%
CC(C)N(Cc1ccccc1)C(=O)COC(=O)c1ccccc1SCC(=O)N1CCCC1 | 8.17%
OC(c1ccccc1)(c1ccccc1)C1CCN(CCCOc2ccc(-c3ccsc3)cc2)CC1 | 17.6% (active)
C=CCn1c(SCc2cccc(F)c2)nc2cc(C(=O)N3CCC(C(N)=O)CC3)ccc2c1=O | 10.2%
O=C1c2ccccc2C(=O)N1CCC#Cc1ccc2cc(C3(O)CCCCC3)oc(=O)c2c1 | 12.9% (active)
Nc1nonc1-n1nnc(C(=O)N/N=C/c2c[nH]c3ccccc23)c1-c1ccccc1 | 6.4%
COc1cc(OC)cc(C(=O)OCC(=O)Nc2sccc2C(N)=O)c1 | 13.5% (active)
Fc1ccc(/C=N/Nc2nc(-c3cccnc3)nc3ccccc23)cc1 | 5.53%
COc1ccc(CCNC2=C(Cl)C(=O)N(Cc3ccccc3)C2=O)cc1OC | 10.4%
C=CCC[C@@H](Cc1ccc(F)cc1)C(=O)O[C@H](CNC(=O)[C@H](CC=C)CC(=O)N(CCO)Cc1ccccc1)c1ccccc1 | 5.79%
COc1ccc(-c2cc(C(=O)N(C)Cc3ccccc3)c3ccccc3n2)cc1 | 4.97%
C[C@H](NC(=O)c1nc[nH]c1C(=O)NCC(=O)OC(C)(C)C)C(=O)OCc1ccccc1 | 6.84%
O=C(COC(=O)CCCSc1nc2ccccc2[nH]1)Nc1ccc(Oc2ccccc2)cc1 | 8.31%
O=C(N/N=C/c1ccc(OC(=O)c2ccccc2Cl)cc1)c1ccc(O)cc1 | 8.92%
O=C(NCCN1CCOCC1)c1ccccc1N1C(=O)[C@@H]2Cc3c([nH]c4ccccc34)C(c3cccc(Cl)c3)N2C1=O (some centres undefined) | 6.37%
CCC(=O)Oc1cccc(C(=O)Nc2ccc(-c3nnc(-c4ccco4)o3)cc2)c1 | 4.99%
O=C(N/N=C/c1ccc(Cl)c(Cl)c1)c1ccc2nc[nH]c2c1 | 7.7%
CC(C)(C)OC(=O)NCCCCCNC(=O)c1nc[nH]c1C(=O)NCc1ccccc1 | 7.75%
O=C(OCC(=O)N(CCc1ccccc1)Cc1ccccc1)c1ccccc1[N+](=O)[O-] | 9.58%
COc1ccc(Cl)cc1NC(=O)CCS(=O)(=O)c1cc2c(cc1C)NC(=O)CO2 | 8.26%

Compound | activation
COc1cc(SC#N)ccc1N=Cc1c(C)[nH]n(-c2ccc(C)cc2)c1=O | 7.36%
COc1cc2ccccc2cc1C(=O)Nc1ccc(NC(=O)c2cccs2)cc1 | 7.21%
C=CCc1cc(S(=O)(=O)c2ccc(O)c(CC=C)c2)ccc1O | 3.77%
COc1ccc(S(=O)(=O)N(CC(=O)NCc2ccco2)c2ccc(F)cc2)cc1 | 7.35%
Cc1nn(-c2ccccc2)c(C)c1NC(=O)COC(=O)c1cc(Cl)ccc1O | 11.4%
CC(=O)c1ccccc1OCc1ccc(C(=O)c2ccccc2)cc1 | 6.62%
Cc1ccccc1NC(=O)Cc1nc(COC(=O)C(C)(C)Oc2ccc(Cl)cc2)cs1 | 7.78%
Cn1c2ccccc2c(=O)c2c(=O)n(Cc3ccco3)c(COc3ccccc3)nc21 | 11.7% (active)
COc1ccc(N(CC(=O)N/N=C/c2cccs2)S(=O)(=O)c2ccc(OC)c(OC)c2)cc1 | 8.47%
Cc1cccc(NC(=O)c2nc[nH]c2C(=O)NCC(=O)OCc2ccccc2)c1 | 4.58%
N#Cc1cccc(NC(=O)COC(=O)c2ccccc2C(=O)c2ccc(Cl)c([N+](=O)[O-])c2)c1 | 10.4%
Cc1cc(Br)ccc1NC(=O)c1cnc(N2CCN(c3ccccn3)CC2)c2ccccc12 | 7.37%
C=CCC[C@H](Cc1ccc(F)cc1)C(=O)OC[C@H](C)NC(=O)[C@H](CC=C)CC(=O)N(CCO)Cc1ccccc1 | 8.66%
O=C(Nc1ccccc1-c1nnn(CC(=O)N2CCN(c3ccccc3)CC2)n1)c1cccs1 | 8.25%
C[C@H](O)[C@@H]1C(=O)N2CCc3c([nH]c4c(-c5ccc6c(c5)OCO6)cccc34)[C@@H]2C[C@@H]1N(C)C(=O)c1ccco1 | 5.11%
CSc1nc(-c2ccccc2)nc(C(Cl)Cl)n1 | 2.33%
Cc1ccc(-n2c(C)cc(/C=N\NC(=O)CC(=O)NC(C)C)c2C)cc1 | 8.51%
O=C(NCC1CCCO1)c1cc2c([nH]c3ccccc32)c(-c2ccc(F)cc2)n1 (centres undefined) | 6.43%
COc1ccc(CN(C)C(=O)c2cc(-c3ccc(C)cc3C)nc3ccccc23)c(OC)c1OC | 11.6% (active)
COC(=O)c1sccc1NC(=O)c1cc(OC)c(OC)c(OC)c1 | 5.58%
O=C(Oc1ccc(-c2nnco2)cc1)c1ccc(F)c(S(=O)(=O)N2CCOCC2)c1 | 11.4%

Compound | activation
COc1ccc(S(=O)(=O)N2CCCC(C(=O)Nc3ccc(NC(=O)c4ccccn4)cc3)C2)cc1 (centres undefined) | 9.11%
Clc1ccc(Nc2ncnc3c2nnn3Cc2ccccc2)cc1 | 3.96%
COc1ccc(OC)c2[nH]c(=O)c(CCNC(=O)C(=O)c3c[nH]c4ccccc34)cc12 | 9.04%
O=C(COC(=O)c1c2c(nc3ccccc13)CCCC2)c1ccc(Br)s1 | 2.67%
CCOc1ccc(NC(=O)N2CC=C(n3c(=O)[nH]c4ccccc43)CC2)cc1 | 8.85%
Cc1ccc(NC(=O)c2ccc(CSc3ncnc4nc[nH]c34)cc2)c(C)c1 | 7.81%
O=C(NCCN1C(=O)S/C(=C\c2cccnc2)C1=O)c1ccc(S(=O)(=O)N2CCCC2)cc1 | 2.99%
Cc1ccc2c(c1)N(CC(=O)NCCc1ccc(Cl)cc1)C(=O)c1cccnc1O2 | 8.82%
O=S1(=O)c2c(cccc2N2CCCCC2)O[C@H](COCc2ccccc2)CN1C1CC1 | 2.53%
COc1ccc(C(=O)Oc2ccc(-c3nnco3)cc2)cc1S(=O)(=O)N1CCOCC1 | 8.48%
COc1ccc(/C=C/C(=O)Nc2ccc(C34CC5CC(CC(O)(C5)C3)C4)cc2)cc1OC | 11.4%
COC(=O)Cc1nnn2c1[C@H](C)[C@H](c1ccccc1Br)OCC2 | 9.39%
C/C(=N\Nc1ncc(Cl)cc1Cl)c1ccc(S(=O)(=O)NCc2ccco2)cc1 | 0.19%
CCc1ccc2c(c1)NC(=O)C2(C)Cc1ccc(OC(F)(F)F)cc1 (centres undefined) | 14.4% (active)
Cc1ccccc1OCC(=O)Nc1ccc(N2CCN(C(=O)C(C)C)CC2)c(Cl)c1 | 11.8% (active)
O=C(Nc1ccc(-c2nnc(-c3ccccc3)o2)cc1)c1ccc(Br)o1 | 1.44%
COC(=O)C1=C(C)N(Cc2ccc(F)cc2)C(=S)NC1c1cccc(Cl)c1 (centres undefined) | 2.63%
CC(=O)N1CCN(C(=O)c2cc(-c3ccc(Cl)s3)nc3ccccc23)CC1 | 11.8% (active)
O=C(NCc1ccc2c(c1)OCO2)c1c(-c2ccsc2)sc2ccccc12 | 3.18%
Cc1ccc(SCc2c(C(=O)N/N=C/c3cccnc3)nnn2-c2nonc2N)cc1 | 17.4% (active)
CC/C(=N/Nc1ccccc1)c1cnnc(SC)n1 | -1.08%

Compound | activation
O=C(CCc1ccccc1)Nc1cccc(-c2nnc(-c3ccco3)o2)c1 | 11%
C[C@@H]1CN([C@@H](C)CO)S(=O)(=O)c2ccc(C#Cc3cccc(F)c3)cc2O[C@H]1CN(C)S(=O)(=O)c1cn(C)cn1 | 13.6% (active)
O=c1[nH]c(CSc2ncc(-c3ccc(F)cc3)n2Cc2ccco2)nc2ccccc12 | 9.09%
COc1ccc(-c2cc(C(=O)Nc3ccccc3O)c3ccccc3n2)cc1 | 10.9%
Cc1cccc(C)c1NC(=O)CNC(=O)C1CCCC1 | 2.04%
CCOc1cc(/C=N/NC(=O)c2cc(-c3ccccc3)nc3ccccc23)ccc1O | 7.59%
CCN=C1SC(CC(=O)Nc2ccc(C)cc2)C(=O)N1CC (centres undefined) | 9.6%
O=C(NCCN1CCOCC1)c1ccc(/C=C2\Sc3ccccc3N(Cc3ccc(F)cc3)C2=O)cc1 | 9.85%
CC(=O)n1cc([C@H]2C=C(C(=O)N3CCOCC3)O[C@@H](OCc3ccc(CO)cc3)C2)c2ccccc21 | 8.38%
O=C(CN1CCCSc2ccccc21)N1CCN(S(=O)(=O)c2cccc(F)c2)CC1 | 8.97%
COc1ccc2[nH]c(=O)c(CN(Cc3cccnc3)S(=O)(=O)c3ccccc3F)cc2c1 | 9.12%
COc1ccc(-c2cc(C(=O)N(C)Cc3ccc(OC)c(OC)c3OC)c3ccccc3n2)cc1OC | 7.43%
COc1ccc(-c2cc(C(=O)N(C)CC(=O)Nc3ccccc3Cl)c3ccccc3n2)cc1OC | 7.25%
COc1ccc(CCNC(=O)c2ccc(CS(=O)(=O)c3ccc(Br)cc3)o2)cc1OC | 13.5% (active)
Cc1ccc2cccc(OCCCOc3ccccc3CO)c2n1 | 7.98%
Oc1ccccc1N1CCN(c2ncnc3sc(-c4ccccc4)cc23)CC1 | 6.72%
CC(=O)OCCN(CCCn1c(-c2ccncc2)nc2ccccc21)c1nc(-c2ccc(C)cc2)cs1 | 12.8% (active)
CCCCNc1c(-c2cccc(Sc3ccc(OC)cc3)c2)nc2ccccn12 | 6.41%
COc1ccc(C2=NOC(Cn3nc(C(=O)NCc4ccc5c(c4)OCO5)cc3-c3ccccc3)C2)cc1 (centres undefined) | 7.98%
Cc1cc(C(C)(C)C)oc1C(=O)N(CC(=O)NC1CCCC1)Cc1ccc(Cl)cc1 | 13.9% (active)
Cn1c(C(=O)NCCc2ccsc2)cc2c(=O)n(C)c3ccccc3c21 | 6.98%

— PubChem BioAssay AID651953 (The Scripps Research Institute Molecular Screening Center, 2012)
